The text below walks through data of PubChem BioAssay (NCATS).

“And” between values parts separate entries of the source, which are not always exact repeats. Equal values may be shown once. Inconclusive results are not listed. The source made the active and inactive calls. Unless noted, calls follow the shape of the dose curve; as a rule, active = well fitted curve in the direction sought with a large enough effect; inconclusive = small, poorly fitted or top-dose-only effect, or another doubt; inactive = no such curve, though single readings can be large; an effect the other way counts as inactive or inconclusive.

Experiment [1] deals with Alpha-galactosidase A (Homo sapiens) (UniProt P06280). The experiment can be described thus: Counterscreen for Glucocerebrosidase Inhibitors: qHTS Assay for Human alpha-Galactosidase at pH 4.5 (AID 992). Also: 0% is about no effect. In a few lines:
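Read-out is 4-methylumbelliferone fluorescence (365 nm excitation, 440 nm emission) after a pH 10 NaOH/glycine stop. Reactions held 2 nM enzyme and 80 uM substrate at pH 4.5 for 20 min at room temperature.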
For orientation: Counterscreens check selectivity or assay interference.

Experiment [2] addresses alpha-glucosidase (Oryza sativa, rice) (UniProt Q653V4). Kind of experiment: Counterscreen for Glucocerebrosidase Inhibitors: qHTS Assay for Rice alpha-Glucosidase at pH 5.0 (AID 997).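 Also: 0% = full activity with enzyme and -100% = basal without enzyme.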 In a few lines:
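Rice alpha-glucosidase (4 nM final) with 400 uM 4-methylumbelliferyl-alpha-D-glucopyranoside in citrate buffer pH 5.0, 20 min at room temperature, stopped at pH 10; fluorescence 365/440 nm, compounds 0.7 nM–77 uM, AC50 from Hill fits.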

The nature of experiment [3]: qHTS Assay for Lipid Storage Modulators (AID 1519; calls by dose curve; as to activity change, negative = inhibition: % is scaled to controls: 0 for no effect and ±100 for the full control effect). The following applies: Drosophila S3 cells, BODIPY lipid droplet/cell ratio, laser cytometry, cells loaded with oleic acid. In a few lines:
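Cells seeded at 5,000 per well were treated with compounds over a concentration series and loaded with oleic acid (400 uM, as added). Lipid droplet fluorescence (488 nm excitation, 500-530 nm channel) was read by laser-scanning cytometry and normalized to 20 uM Triacsin C.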
(In general: Quantitative high-throughput screening tests each substance at several concentrations.)

Experiment [4] concerns the target DNA repair nuclease/redox regulator APEX1 (Homo sapiens) (UniProt P27695). The experiment can be described thus: qHTS Validation Assay for Inhibitors of the Human Apurinic/apyrimidinic Endonuclease 1 (APE1) (AID 1705;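 also: TAMRA fluorescence gain over two minutes as APE1 cuts a quenched THF abasic duplex; % is scaled to controls: 0 for no effect and ±100 for the full control effect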). In a few lines: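 Human APE1 was preincubated with compound for 15 min at room temperature, then 50 nM (final) THF-abasic double-stranded DNA substrate bearing 5'-TAMRA and 3'-BHQ-2 was added. Incision-driven fluorescence rise (ex 525/em 598 nm) was read kinetically.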

Experiment [5] in a line: Counterscreen for APE1 Inhibitors: Fluorescent Dye Displacement Validation Assay (AID 1707).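 Also: plate controls were ThO with dsDNA and no compound for no effect and ThO without dsDNA for full effect.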 In a few lines:
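ThO 250 nM + dsDNA 50 nM (THF abasic site, 5'-TAMRA), Tris-HCl pH7.5/50mM NaCl/2 mM MgCl2/0.01% Tween-20; compounds pin-transferred; ex 480/em 540 nm endpoint. Neutral = no compound; no-DNA ThO wells = negative control.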

Experiment [6] can be described thus: Cell Viability - LYMP2-014 (AID 983).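 Also: plate controls were DMSO only for no effect and 92 µM tetraoctylammonium bromide for full effect; nearly all actives have a fitted effect of over 50% in size.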 In a few lines:
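LYMP2-014 human lymphoblastoid cells, 2500/well, treated 24 h at 37 C in complete medium; viability by CellTiter-Glo ATP luminescence after 30 min at room temperature. AC50 from Hill fits of qHTS concentration-response; tetraoctylammonium bromide positive control.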

Experiment [7] in a line: Cell Viability - LYMP2-016 (AID 984). Also: % is scaled to controls: 0 for no effect and ±100 for the full control effect; nearly all actives have a fitted effect of over 55% in size. In a few lines: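 Human lymphoblastoid cells (LYMP2-016), 2500/well in complete medium, preincubated 5 hr at 37 C, then compound-treated 24 hr at 37 C. Intracellular ATP read by CellTiter-Glo luminescence after 30 min at room temperature; AC50 from Hill-equation concentration-response fits.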
Experiment [8] can be described thus: Cell Viability - LYMP2-020 (AID 986).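 Also: plate controls were DMSO only for no effect and tetraoctylammonium bromide at 92 µM for full effect; nearly all actives have a fitted effect of over 55% in size.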 In a few lines: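 Human lymphoblastoid LYMP2-020 cells (2500/well) preincubated 5 h at 37 C, then treated 24 h at 37 C. Viability measured as intracellular ATP by CellTiter-Glo luminescence after 30 min at room temperature; AC50 from Hill fits.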
A short description of experiment [9]: Cell Viability - LYMP2-024 (AID 988).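 Also: plate controls were DMSO only for no effect and 92 µM tetraoctylammonium bromide for full effect; nearly all actives have a fitted effect of over 60% in size.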 In a few lines: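 Human lymphoblastoid LYMP2-024 cells (2500/well) rested 5 hr, then treated with compound for 24 hr at 37 C in complete medium. Viability was measured as intracellular ATP by CellTiter-Glo luminescence. AC50 values came from Hill-equation fits.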
Experiment [10] in a line: Cell Viability - LYMP2-026 (AID 989). Also: % is scaled to controls: 0 for no effect and ±100 for the full control effect; nearly all actives have a fitted effect of over 50% in size. In a few lines:
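Human lymphoblastoid LYMP2-026 cells, 2500/well, exposed to compound 24 h at 37 C in complete medium. Viability as intracellular ATP by CellTiter-Glo luminescence; AC50 from Hill fits of qHTS concentration-response.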

Experiment [11] can be described thus: Cell Viability - LYMP1-002 - Assay at 24 hr (AID 993). Also: % is scaled to controls: 0 for no effect and ±100 for the full control effect. In a few lines:
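Human lymphoblastoid LYMP1-002 cells (2500/well) treated 24 h at 37 °C; viability as intracellular ATP by CellTiter-Glo luminescence. Tetraoctylammonium bromide as positive control; AC50 from Hill-equation fits of qHTS concentration-response.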

The target in experiment [12] is Endonuclease 4 (Escherichia coli (strain K12)) (UniProt P0A6C1). The experiment can be described thus: Counterscreen for APE1 Inhibitors: qHTS Validation Assay for Inhibitors of Endonuclease IV (AID 1708). Also: % is scaled to controls: 0 for no effect and ±100 for the full control effect. In a few lines: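 qHTS concentration-response format; LOPAC1280 tested under APE1-screen conditions. 2 nM enzyme, 15 min compound preincubation at RT, then 50 nM TAMRA/BHQ-2 abasic substrate; kinetic fluorescence read, three reads at 60 s intervals.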

The mark [13] stands for this setting: measured here: cell count channel max response.
Setting [14] is: measured here: lipid channel max response.

Sequence of Alpha-galactosidase A (Homo sapiens) (P06280 whole entry, looked up): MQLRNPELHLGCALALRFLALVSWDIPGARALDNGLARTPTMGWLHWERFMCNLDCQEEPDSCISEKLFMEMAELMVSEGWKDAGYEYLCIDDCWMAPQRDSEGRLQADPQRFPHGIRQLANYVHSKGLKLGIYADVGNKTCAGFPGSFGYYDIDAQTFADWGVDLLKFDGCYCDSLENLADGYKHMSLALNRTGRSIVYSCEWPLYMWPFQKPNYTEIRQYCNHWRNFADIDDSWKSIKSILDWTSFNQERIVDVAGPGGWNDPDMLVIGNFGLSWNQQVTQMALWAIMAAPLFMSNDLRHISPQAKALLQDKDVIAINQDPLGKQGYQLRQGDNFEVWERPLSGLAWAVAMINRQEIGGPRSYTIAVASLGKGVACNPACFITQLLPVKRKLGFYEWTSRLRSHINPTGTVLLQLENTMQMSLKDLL
Sequence of DNA repair nuclease/redox regulator APEX1 (Homo sapiens) (P27695 whole entry, looked up): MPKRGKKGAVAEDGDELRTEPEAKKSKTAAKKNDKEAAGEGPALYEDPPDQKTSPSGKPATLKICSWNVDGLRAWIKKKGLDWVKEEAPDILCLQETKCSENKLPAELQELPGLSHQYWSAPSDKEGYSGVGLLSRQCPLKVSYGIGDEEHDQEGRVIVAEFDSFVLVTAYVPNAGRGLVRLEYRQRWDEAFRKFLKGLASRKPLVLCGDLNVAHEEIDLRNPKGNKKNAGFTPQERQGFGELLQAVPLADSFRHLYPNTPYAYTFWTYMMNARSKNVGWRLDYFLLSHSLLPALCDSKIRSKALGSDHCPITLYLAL

Regarding `CN(C)CCOC(c1ccccc1)c1ccccc1`, the outcome in [1] and in [2] was inactive. Besides, the activity change, negative = inhibition in experiment [3] (at 25.7 µM (top of the series)) is -4.2% (inactive); in experiment [3] (at 57.5 µM (top of the series)), 0.806% (inactive). For the same compound, the max response in experiment [3] (setting [13]) is -10.1% and 40.8%; in experiment [3] (setting [14]) it was -13% and 41%. In addition, the Potency result in [4] and in experiment [5] was “inactive” each time.
On to `O=c1[nH]cc(F)c(=O)[nH]1`, for which the compound was called inactive in experiment [6], in experiment [7], in experiment [8], in [9], in experiment [10] and in experiment [1]. In addition, in experiment [11], the compound was classed as inactive. In addition, the activity change, negative = inhibition in [3] (at 57.5 µM (top of the series)) was 6.92% (inactive) and -0.382% (inactive). For the same compound, the max response in [3] (setting [13]) is 3.09% and 58.9%; in [3] (setting [14]), 12.8% and 58.3%. For the same compound, the Potency result in [4] was “inactive”.
For `O=C(c1ccc(OCCN2CCCCC2)cc1)c1c(-c2ccc(O)cc2)sc2cc(O)ccc12`, the outcome in experiment [1] and in experiment [2] was inactive. Moreover, the activity change, negative = inhibition in experiment [3] (at 25.7 µM (top of the series)) is -1.98% (inactive); in experiment [3] (at 57.5 µM (top of the series)) it was 1.97% (inactive). For the same compound, the max response in experiment [3] (setting [13]) is -4.67% and -13.2%; in [3] (setting [14]), -4.93% and -10.5%. Further, the Potency entry in experiment [4] was “inactive”.
On to `CNCCCC12CCC(c3ccccc31)c1ccccc12`, for which, in experiment [1], the result was inactive. For the same compound, the activity change, negative = inhibition in experiment [3] (at 25.7 µM (top of the series)) was -2.57% (inactive); in experiment [3] (at 57.5 µM (top of the series)), -1.14% (inactive) and 2.05% (inactive). The max response is -12.7% and 1.78% and 3.8% in experiment [3] (setting [13]); -13.9% and 1.75% and 6.48% in experiment [3] (setting [14]). In addition, the Potency entry in [4] and in experiment [12] was “inactive” each time.
On to `COC(=O)Nc1nc2ccc(C(=O)c3cccs3)cc2[nH]1`, for which, in experiment [1], the result was inactive. Further, the results for the activity change, negative = inhibition in [3] (at 25.7 µM (top of the series)) and in [3] (at 57.5 µM (top of the series)) were -7.22% (inactive) and 1.19% (inactive), respectively. For the same compound, the max response in experiment [3] (setting [13]) is -4.31% and 9.27%; in [3] (setting [14]), -12.3% and 9.44%. For the same compound, in [12], the Potency entry is “inactive”.
Regarding `CC(C)NCC(O)COc1ccc(CCOCC2CC2)cc1` (stereo unspecified), in experiment [3] (at 57.5 µM (top of the series)), the activity change, negative = inhibition is -2.88% (inactive). Also, the values for the max response in [3] (setting [13]) and in [3] (setting [14]) were -16.9% and -20.2%, respectively. The Potency entry in [5] and in experiment [12] was “inactive” in each case.
For the compound `CN1CCN(CCCN2c3ccccc3Sc3ccc(Cl)cc32)CC1`, in [1], the result was inactive. The figures for the activity change, negative = inhibition in experiment [3] (at 25.7 µM (top of the series)) and in [3] (at 57.5 µM (top of the series)) were -2.25% (inactive) and 2.24% (inactive), respectively. Further, the max response in [3] (setting [13]) was -2.79% and -1.33%; in [3] (setting [14]) it was -5.2% and 2.08%. The Potency entry in experiment [4] was “inactive”.
Consider `CN1CCN2c3ccccc3Cc3ccccc3C2C1` (stereo unspecified), for which the activity change, negative = inhibition in [3] (at 57.5 µM (top of the series)) was 3.41% (inactive). For the same compound, the max response was determined as 10.1% in experiment [3] (setting [13]) and 10.4% in [3] (setting [14]). For the same compound, the Potency result in experiment [4], in experiment [5] and in experiment [12] was “inactive” each time.
